In article PMC9911399, “Two distinct binding modes provide the RNA-binding protein RbFox with extraordinary sequence specificity”:
Where a chain is given by its changes, count along the chain named. Whole data set: some 16,000 sequences, median “ka relative to ugcaugu” near 0.096, cut for the highest 2% near 0.35. This excerpt belongs to a sample that is enriched for the highest values.

T1: RBFOX1 RRM RbFoxmut (Fox-RRM*) (Homo sapiens, UniProt Q9NWB1 109-208, R118D;E147R;N151S;E152T)
T1 sequence: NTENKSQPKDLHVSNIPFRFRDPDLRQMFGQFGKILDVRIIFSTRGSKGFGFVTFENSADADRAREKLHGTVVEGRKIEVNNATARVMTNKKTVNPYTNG

B1: UCCUGGA (DNA:RNA)
RNA: GGGAGACCGGAAUUCAGAUUGUCCUCCUGGAUUAAAUCCCGUCGUAGCCACCA
DNA 1: CAATCTGAATTCCGGTCTCCC
DNA 2: TGGTGGCTACGACGGGATT
B2: UGGAAUG (DNA:RNA)
RNA: B1 RNA with C26G, C27G, U28A, G29A, G30U, A31G
DNA 1: CAATCTGAATTCCGGTCTCCC
DNA 2: TGGTGGCTACGACGGGATT
B3: UGGAGAU (DNA:RNA)
RNA: B1 RNA with C26G, C27G, U28A, G30A, A31U
DNA 1: CAATCTGAATTCCGGTCTCCC
DNA 2: TGGTGGCTACGACGGGATT
B4: UGGGAUC (DNA:RNA)
RNA: B1 RNA with C26G, C27G, U28G, G29A, G30U, A31C
DNA 1: CAATCTGAATTCCGGTCTCCC
DNA 2: TGGTGGCTACGACGGGATT
B5: UGGACUC (DNA:RNA)
RNA: B1 RNA with C26G, C27G, U28A, G29C, G30U, A31C
DNA 1: CAATCTGAATTCCGGTCTCCC
DNA 2: TGGTGGCTACGACGGGATT
B6: UGGAUUG (DNA:RNA)
RNA: B1 RNA with C26G, C27G, U28A, G29U, G30U, A31G
DNA 1: CAATCTGAATTCCGGTCTCCC
DNA 2: TGGTGGCTACGACGGGATT
B7: CUGGAUC (DNA:RNA)
RNA: GGGAGACCGGAAUUCAGAUUGUCCCUGGAUCUUAAAUCCCGUCGUAGCCACCA
DNA 1: CAATCTGAATTCCGGTCTCCC
DNA 2: TGGTGGCTACGACGGGATT
B8: UGGAUUC (DNA:RNA)
RNA: B7 RNA with C25U, U26G, G28A, A29U
DNA 1: CAATCTGAATTCCGGTCTCCC
DNA 2: TGGTGGCTACGACGGGATT
B9: UGGAAUC (DNA:RNA)
RNA: B7 RNA with C25U, U26G, G28A
DNA 1: CAATCTGAATTCCGGTCTCCC
DNA 2: TGGTGGCTACGACGGGATT
B10: CCAGUUC (DNA:RNA)
RNA: B7 RNA with U26C, G27A, A29U
DNA 1: CAATCTGAATTCCGGTCTCCC
DNA 2: TGGTGGCTACGACGGGATT
B11: UCAGAGG (DNA:RNA)
RNA: B1 RNA with C27A, U28G, G29A, A31G
DNA 1: CAATCTGAATTCCGGTCTCCC
DNA 2: TGGTGGCTACGACGGGATT
B12: CCAUUUC (DNA:RNA)
RNA: B7 RNA with U26C, G27A, G28U, A29U
DNA 1: CAATCTGAATTCCGGTCTCCC
DNA 2: TGGTGGCTACGACGGGATT
B13: UGAUAGC (DNA:RNA)
RNA: B1 RNA with C26G, C27A, G29A, A31C
DNA 1: CAATCTGAATTCCGGTCTCCC
DNA 2: TGGTGGCTACGACGGGATT
B14: UAUAGUG (DNA:RNA)
RNA: B1 RNA with C26A, C27U, U28A, G30U, A31G
DNA 1: CAATCTGAATTCCGGTCTCCC
DNA 2: TGGTGGCTACGACGGGATT
B15: AGUGAUA (DNA:RNA)
RNA: B7 RNA with C25A, U26G, G27U, C31A
DNA 1: CAATCTGAATTCCGGTCTCCC
DNA 2: TGGTGGCTACGACGGGATT
B16: UAGGGUG (DNA:RNA)
RNA: B7 RNA with C25U, U26A, A29G, C31G
DNA 1: CAATCTGAATTCCGGTCTCCC
DNA 2: TGGTGGCTACGACGGGATT
B17: UCCACGA (DNA:RNA)
RNA: B1 RNA with U28A, G29C
DNA 1: CAATCTGAATTCCGGTCTCCC
DNA 2: TGGTGGCTACGACGGGATT
B18: CGAGCCU (DNA:RNA)
RNA: B7 RNA with U26G, G27A, A29C, U30C, C31U
DNA 1: CAATCTGAATTCCGGTCTCCC
DNA 2: TGGTGGCTACGACGGGATT
B19: UGAUGGA (DNA:RNA)
RNA: B1 RNA with C26G, C27A
DNA 1: CAATCTGAATTCCGGTCTCCC
DNA 2: TGGTGGCTACGACGGGATT
B20: UGGAUGA (DNA:RNA)
RNA: B1 RNA with C26G, C27G, U28A, G29U
DNA 1: CAATCTGAATTCCGGTCTCCC
DNA 2: TGGTGGCTACGACGGGATT
B21: CGGAUGA (DNA:RNA)
RNA: B7 RNA with U26G, G28A, A29U, U30G, C31A
DNA 1: CAATCTGAATTCCGGTCTCCC
DNA 2: TGGTGGCTACGACGGGATT
B22: GGGUGGA (DNA:RNA)
RNA: B1 RNA with U25G, C26G, C27G
DNA 1: CAATCTGAATTCCGGTCTCCC
DNA 2: TGGTGGCTACGACGGGATT
B23: AAAUCUG (DNA:RNA)
RNA: B7 RNA with C25A, U26A, G27A, G28U, A29C, C31G
DNA 1: CAATCTGAATTCCGGTCTCCC
DNA 2: TGGTGGCTACGACGGGATT
B24: UCACACA (DNA:RNA)
RNA: B1 RNA with C27A, U28C, G29A, G30C
DNA 1: CAATCTGAATTCCGGTCTCCC
DNA 2: TGGTGGCTACGACGGGATT

What follows are binders tested against T1, RBFOX1 RRM RbFoxmut (Fox-RRM*) (assay: EMSA; HiTS-Eq, 1 nM pool, 10 min; buffer printed only for the single-RNA assays: 10 mM Tris pH 7.5, 150 mM NaCl, 3.4 mM EDTA, 0.001% NP-40, 30 C). Conditions: tags: His6 N-terminal (pET28a); label: 5' 32P.
Method in brief: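 Purified RbFox RRM, wild type or mutant, was incubated for 10 min in 50 µL with 1 nM of a 5′-radiolabelled RNA pool carrying 7 randomized nucleotides, whose flanks were annealed to DNA oligonucleotides, over a series of increasing protein concentrations. Unbound RNA was resolved on 8% native PAGE, cut out, reverse-transcribed, barcoded by PCR and sequenced on an Illumina HiSeq 2500. Relative association constants were derived from changes in read counts for each RNA species versus the control reaction and normalised to the cognate motif.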

Binder	binding signal
B1	0.0709 KA relative to UGCAUGU
B2	1.66 KA relative to UGCAUGU
B3	0.094 KA relative to UGCAUGU
B4	0.357 KA relative to UGCAUGU
B5	0.0856 KA relative to UGCAUGU
B6	0.526 KA relative to UGCAUGU
B7	0.274 KA relative to UGCAUGU
B8	0.139 KA relative to UGCAUGU
B9	0.458 KA relative to UGCAUGU
B10	0.073 KA relative to UGCAUGU
B11	0.0974 KA relative to UGCAUGU
B12	0.0493 KA relative to UGCAUGU
B13	0.0858 KA relative to UGCAUGU
B14	0.137 KA relative to UGCAUGU
B15	0.133 KA relative to UGCAUGU
B16	0.149 KA relative to UGCAUGU
B17	0.0743 KA relative to UGCAUGU
B18	0.103 KA relative to UGCAUGU
B19	0.0611 KA relative to UGCAUGU
B20	0.401 KA relative to UGCAUGU
B21	0.235 KA relative to UGCAUGU
B22	0.0811 KA relative to UGCAUGU
B23	0.0533 KA relative to UGCAUGU
B24	0.0876 KA relative to UGCAUGU
